From the supplement of paper PMC10849652
Of roughly 8,800 targets only a part is listed; those with a hit were picked by preference. About 0.5% of all pairs of compound and target were hits. A number with no mark means an inactive call.

Columns and labels:
Assay in all cases: log2 fold change, soluble protein after heating vs DMSO (PISA); higher = thermal stabilisation; K562 lysate, 10 uM; active = over 0.2 and 3.5 SD of the protein, either way, in both replicates (recomputed)
Tubastatin A = compound: CN1CCc2c(c3ccccc3n2Cc2ccc(C(=O)NO)cc2)C1 [Tubastatin A]
Summary of the method: (§1)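 The values are log-two fold changes in thermal stability compared with solvent controls and come from duplicates. They were obtained by TMTpro 16plex LC-MS/MS, with channel sums equalised, on the supernatant after 21,000xg for 90 min. That supernatant came from crude K562 extract at 1 mg/mL protein treated with 10 μM compound for 30 min, heated for 3 min across 48°C-58°C, pooled and brought to 0.5% NP-40 at 4°C.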

[1] = compound: CNC(=O)C1=CC=CC=C1NC2=NC(=NC=C2Cl)NC3=C(C=C(C=C3)N4CCOCC4)OC
Summary of the method: as §1

defactinib = compound: CNC(=O)c1ccc(Nc2ncc(C(F)(F)F)c(NCc3nccnc3N(C)S(C)(=O)=O)n2)cc1 [defactinib]
Summary of the method: as §1

[2] = compound: CNc1nc(-c2ccc3c(N)n[nH]c3c2)cc(N2C[C@@H](C(=O)NC3CCCCC3)CC[C@H]2C)n1
Summary of the method: as §1

encorafenib = compound: COC(=O)N[C@@H](C)CNc1nccc(-c2cn(C(C)C)nc2-c2cc(Cl)cc(NS(C)(=O)=O)c2F)n1 [encorafenib]
Summary of the method: as §1

[3] = compound: COC(=O)[C@H](CCSC)NC(=O)C1=C(C=C(C=C1)NC[C@H](CS)N)C2=CC=CC=C2
Summary of the method: as §1

[4] = compound: COc1cc2nc(-c3cc(F)ccc3O)nc(N[C@@H]3CNC[C@H]3C(C)(C)O)c2cc1OC
Summary of the method: as §1

lapatinib = compound: CS(=O)(=O)CCNCc1ccc(-c2ccc3ncnc(Nc4ccc(OCc5cccc(F)c5)c(Cl)c4)c3c2)o1 [lapatinib]
Summary of the method: as §1

crizotinib = compound: C[C@@H](Oc1cc(-c2cnn(C3CCNCC3)c2)cnc1N)c1c(Cl)ccc(F)c1Cl [crizotinib]
Summary of the method: as §1

duvelisib = compound: C[C@H](Nc1ncnc2nc[nH]c12)c1cc2cccc(Cl)c2c(=O)n1-c1ccccc1 [duvelisib]
Summary of the method: as §1

tozasertib = compound: Cc1cc(Nc2cc(N3CCN(C)CC3)nc(Sc3ccc(NC(=O)C4CC4)cc3)n2)n[nH]1 [tozasertib]
Summary of the method: as §1

doramapimod = compound: Cc1ccc(-n2nc(C(C)(C)C)cc2NC(=O)Nc2ccc(OCCN3CCOCC3)c3ccccc23)cc1 [doramapimod]
Summary of the method: as §1

alvocidib = compound: CN1CC[C@H](c2c(O)cc(O)c3c(=O)cc(-c4ccccc4Cl)oc23)[C@H](O)C1 [alvocidib]
Summary of the method: as §1

alisertib = compound: COc1cc(Nc2ncc3c(n2)-c2ccc(Cl)cc2C(c2c(F)cccc2OC)=NC3)ccc1C(=O)O [alisertib]
Summary of the method: as §1

gefitinib = compound: COc1cc2ncnc(Nc3ccc(F)c(Cl)c3)c2cc1OCCCN1CCOCC1 [gefitinib]
Summary of the method: as §1

pictilisib = compound: CS(=O)(=O)N1CCN(Cc2cc3nc(-c4cccc5[nH]ncc45)nc(N4CCOCC4)c3s2)CC1 [pictilisib]
Summary of the method: as §1

[5] = compound: C[C@H](C1=CC=C(C=C1)C(=O)NC2=C3C=CNC3=NC=C2)N
Summary of the method: as §1

gandotinib = compound: Cc1cc(Nc2cc(CN3CCOCC3)c3nc(C)c(Cc4ccc(Cl)cc4F)n3n2)n[nH]1 [gandotinib]
Summary of the method: as §1

bafetinib = compound: Cc1ccc(NC(=O)c2ccc(CN3CC[C@H](N(C)C)C3)c(C(F)(F)F)c2)cc1Nc1nccc(-c2cncnc2)n1 [bafetinib]
Summary of the method: as §1

[6] = compound: Cc1cccc(CC(=O)N2CCc3c2ccc(-c2cn(C)c4ncnc(N)c24)c3F)n1
Summary of the method: as §1

Chain of UniProt Q9Y2H6 (Q9Y2H6 whole entry, looked up): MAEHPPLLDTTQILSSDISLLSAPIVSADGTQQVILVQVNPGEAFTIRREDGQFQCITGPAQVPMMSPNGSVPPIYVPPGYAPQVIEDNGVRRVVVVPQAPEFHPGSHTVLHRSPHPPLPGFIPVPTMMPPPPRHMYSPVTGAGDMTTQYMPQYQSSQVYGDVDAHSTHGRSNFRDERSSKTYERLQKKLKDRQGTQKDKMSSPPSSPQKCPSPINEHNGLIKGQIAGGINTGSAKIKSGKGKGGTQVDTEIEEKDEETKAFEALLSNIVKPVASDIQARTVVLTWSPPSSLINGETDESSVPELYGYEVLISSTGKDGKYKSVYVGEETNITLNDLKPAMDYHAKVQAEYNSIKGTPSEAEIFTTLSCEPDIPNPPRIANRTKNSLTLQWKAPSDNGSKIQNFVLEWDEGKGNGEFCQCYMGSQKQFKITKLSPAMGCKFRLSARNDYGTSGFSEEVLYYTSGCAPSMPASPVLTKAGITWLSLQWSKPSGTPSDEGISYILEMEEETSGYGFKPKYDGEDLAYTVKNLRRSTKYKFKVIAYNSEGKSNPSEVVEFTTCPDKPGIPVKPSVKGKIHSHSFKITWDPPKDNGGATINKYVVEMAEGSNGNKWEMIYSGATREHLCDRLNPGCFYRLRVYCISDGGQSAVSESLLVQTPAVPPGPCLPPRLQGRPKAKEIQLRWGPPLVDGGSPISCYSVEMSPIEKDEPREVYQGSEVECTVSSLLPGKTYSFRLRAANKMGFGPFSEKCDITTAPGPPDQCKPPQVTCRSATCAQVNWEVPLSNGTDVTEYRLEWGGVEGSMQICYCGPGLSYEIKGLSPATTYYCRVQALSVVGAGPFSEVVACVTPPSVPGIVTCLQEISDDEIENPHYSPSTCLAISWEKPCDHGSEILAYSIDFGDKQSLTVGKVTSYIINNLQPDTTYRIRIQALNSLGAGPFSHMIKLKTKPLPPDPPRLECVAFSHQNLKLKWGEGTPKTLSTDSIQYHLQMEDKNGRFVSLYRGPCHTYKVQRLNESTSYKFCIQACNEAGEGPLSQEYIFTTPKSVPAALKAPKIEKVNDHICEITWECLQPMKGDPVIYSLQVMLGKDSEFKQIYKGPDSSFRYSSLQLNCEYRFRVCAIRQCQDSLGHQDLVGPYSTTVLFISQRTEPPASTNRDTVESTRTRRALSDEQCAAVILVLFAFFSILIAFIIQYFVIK
Chain of UniProt Q96PZ2 (Q96PZ2 whole entry, looked up): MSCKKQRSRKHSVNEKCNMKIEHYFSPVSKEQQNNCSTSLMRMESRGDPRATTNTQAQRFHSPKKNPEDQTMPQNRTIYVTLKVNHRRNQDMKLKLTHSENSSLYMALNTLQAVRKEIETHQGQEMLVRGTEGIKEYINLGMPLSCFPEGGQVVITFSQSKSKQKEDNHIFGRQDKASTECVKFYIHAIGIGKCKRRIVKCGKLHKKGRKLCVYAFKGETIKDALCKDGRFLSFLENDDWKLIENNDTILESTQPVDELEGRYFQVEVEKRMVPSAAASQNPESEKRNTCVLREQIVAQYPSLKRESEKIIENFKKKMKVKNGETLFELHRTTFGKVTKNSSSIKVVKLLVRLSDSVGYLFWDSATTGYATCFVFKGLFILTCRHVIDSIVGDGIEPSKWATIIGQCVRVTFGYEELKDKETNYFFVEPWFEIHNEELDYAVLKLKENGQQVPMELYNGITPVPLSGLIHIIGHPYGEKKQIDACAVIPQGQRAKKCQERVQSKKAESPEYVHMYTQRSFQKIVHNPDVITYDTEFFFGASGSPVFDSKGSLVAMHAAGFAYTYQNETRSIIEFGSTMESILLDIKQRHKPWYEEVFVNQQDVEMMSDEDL
Chain of UniProt Q9H8W3 (Q9H8W3 whole entry, looked up): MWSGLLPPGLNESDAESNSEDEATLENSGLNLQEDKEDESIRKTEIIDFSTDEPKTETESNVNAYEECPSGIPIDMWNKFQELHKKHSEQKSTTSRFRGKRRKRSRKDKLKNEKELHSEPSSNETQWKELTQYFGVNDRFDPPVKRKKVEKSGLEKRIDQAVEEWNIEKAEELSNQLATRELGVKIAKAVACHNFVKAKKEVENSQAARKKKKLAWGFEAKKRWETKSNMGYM
Chain of UniProt Q9Y6B2 (Q9Y6B2 whole entry, looked up): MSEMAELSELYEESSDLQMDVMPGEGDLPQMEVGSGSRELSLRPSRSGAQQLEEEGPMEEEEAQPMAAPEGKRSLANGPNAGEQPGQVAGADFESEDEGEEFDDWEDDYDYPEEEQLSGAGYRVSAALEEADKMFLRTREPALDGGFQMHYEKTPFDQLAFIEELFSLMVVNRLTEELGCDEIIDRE
Chain of UniProt Q9H790 (Q9H790 whole entry, looked up): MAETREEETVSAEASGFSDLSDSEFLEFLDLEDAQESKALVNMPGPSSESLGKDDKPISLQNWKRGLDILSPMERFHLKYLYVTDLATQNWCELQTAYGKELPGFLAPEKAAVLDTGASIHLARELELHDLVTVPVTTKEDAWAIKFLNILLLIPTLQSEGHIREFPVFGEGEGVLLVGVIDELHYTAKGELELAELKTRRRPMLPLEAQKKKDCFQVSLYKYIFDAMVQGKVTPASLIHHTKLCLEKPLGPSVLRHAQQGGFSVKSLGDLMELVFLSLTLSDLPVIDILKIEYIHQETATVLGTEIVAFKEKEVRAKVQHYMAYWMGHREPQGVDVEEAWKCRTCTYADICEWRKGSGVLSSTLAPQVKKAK
Chain of UniProt Q9UI10 (Q9UI10 whole entry, looked up): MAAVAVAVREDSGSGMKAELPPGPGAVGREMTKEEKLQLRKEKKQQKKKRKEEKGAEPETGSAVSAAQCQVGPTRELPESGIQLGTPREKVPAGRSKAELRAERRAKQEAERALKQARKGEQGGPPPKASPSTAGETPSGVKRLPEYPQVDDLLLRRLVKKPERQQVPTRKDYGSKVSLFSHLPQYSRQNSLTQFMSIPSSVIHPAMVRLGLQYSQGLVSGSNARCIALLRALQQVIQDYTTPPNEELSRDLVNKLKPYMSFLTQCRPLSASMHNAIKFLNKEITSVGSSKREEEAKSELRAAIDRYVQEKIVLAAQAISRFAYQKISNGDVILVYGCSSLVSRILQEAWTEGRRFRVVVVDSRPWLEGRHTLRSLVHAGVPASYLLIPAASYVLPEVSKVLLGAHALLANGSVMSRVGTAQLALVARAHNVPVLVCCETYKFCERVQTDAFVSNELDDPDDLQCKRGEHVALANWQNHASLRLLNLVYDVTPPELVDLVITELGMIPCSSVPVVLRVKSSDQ
Chain of UniProt Q9NZJ5 (Q9NZJ5 whole entry, looked up): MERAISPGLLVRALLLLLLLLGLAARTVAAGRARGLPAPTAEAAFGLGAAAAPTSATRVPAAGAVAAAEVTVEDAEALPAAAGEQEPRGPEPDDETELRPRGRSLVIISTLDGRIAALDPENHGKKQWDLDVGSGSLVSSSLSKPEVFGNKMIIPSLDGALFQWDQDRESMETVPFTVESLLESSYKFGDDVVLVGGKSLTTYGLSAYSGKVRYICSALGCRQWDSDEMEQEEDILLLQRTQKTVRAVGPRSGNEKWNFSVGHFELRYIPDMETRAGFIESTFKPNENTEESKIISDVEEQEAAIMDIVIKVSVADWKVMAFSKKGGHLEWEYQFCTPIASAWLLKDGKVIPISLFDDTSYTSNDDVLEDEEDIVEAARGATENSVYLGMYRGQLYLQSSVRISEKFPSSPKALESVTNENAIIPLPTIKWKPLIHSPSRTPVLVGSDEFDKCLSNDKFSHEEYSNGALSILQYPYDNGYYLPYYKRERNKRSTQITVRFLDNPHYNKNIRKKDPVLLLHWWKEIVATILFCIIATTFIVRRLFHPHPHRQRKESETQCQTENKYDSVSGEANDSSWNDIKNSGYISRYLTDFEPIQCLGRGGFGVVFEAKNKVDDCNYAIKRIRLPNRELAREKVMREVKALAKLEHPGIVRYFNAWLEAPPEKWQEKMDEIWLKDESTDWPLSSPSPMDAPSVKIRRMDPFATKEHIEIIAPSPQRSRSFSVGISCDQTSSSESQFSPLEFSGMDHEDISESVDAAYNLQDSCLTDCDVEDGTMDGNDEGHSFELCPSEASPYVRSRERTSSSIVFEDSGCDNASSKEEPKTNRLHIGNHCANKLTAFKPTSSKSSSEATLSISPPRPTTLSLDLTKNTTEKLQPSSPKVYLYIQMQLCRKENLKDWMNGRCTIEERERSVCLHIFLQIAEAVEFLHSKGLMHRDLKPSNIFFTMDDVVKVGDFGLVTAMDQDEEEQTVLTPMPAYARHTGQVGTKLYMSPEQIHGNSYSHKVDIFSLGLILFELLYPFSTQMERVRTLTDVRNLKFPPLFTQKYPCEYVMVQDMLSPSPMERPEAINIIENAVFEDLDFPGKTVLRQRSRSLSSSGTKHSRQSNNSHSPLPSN
Chain of UniProt Q9UET6 (Q9UET6 whole entry, looked up): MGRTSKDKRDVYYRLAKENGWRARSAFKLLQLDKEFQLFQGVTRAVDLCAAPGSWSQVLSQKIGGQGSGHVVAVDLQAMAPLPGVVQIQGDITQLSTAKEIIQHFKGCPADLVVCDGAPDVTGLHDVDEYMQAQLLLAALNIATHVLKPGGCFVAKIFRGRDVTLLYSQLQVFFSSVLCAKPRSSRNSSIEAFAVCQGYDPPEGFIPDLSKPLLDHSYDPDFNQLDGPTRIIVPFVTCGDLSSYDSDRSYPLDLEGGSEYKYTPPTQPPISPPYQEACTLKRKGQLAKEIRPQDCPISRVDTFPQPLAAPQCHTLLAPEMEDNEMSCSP
Chain of UniProt Q9NZC3 (Q9NZC3 whole entry, looked up): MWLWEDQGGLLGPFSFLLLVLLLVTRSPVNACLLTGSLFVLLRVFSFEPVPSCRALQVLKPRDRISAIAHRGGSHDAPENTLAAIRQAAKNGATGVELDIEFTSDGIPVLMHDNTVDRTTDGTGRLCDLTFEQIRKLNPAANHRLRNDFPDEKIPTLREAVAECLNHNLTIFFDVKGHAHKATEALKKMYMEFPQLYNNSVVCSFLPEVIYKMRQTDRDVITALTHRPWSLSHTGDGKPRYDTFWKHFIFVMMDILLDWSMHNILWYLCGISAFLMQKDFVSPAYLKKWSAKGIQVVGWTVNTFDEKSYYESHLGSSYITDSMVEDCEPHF

Target | log2 fold change (Tubastatin A) | log2 fold change [1] | log2 fold change (defactinib) | log2 fold change [2] | log2 fold change (encorafenib) | log2 fold change [3] | log2 fold change [4] | log2 fold change (lapatinib) | log2 fold change (crizotinib) | log2 fold change (duvelisib) | log2 fold change (tozasertib) | log2 fold change (doramapimod) | log2 fold change (alvocidib) | log2 fold change (alisertib) | log2 fold change (gefitinib) | log2 fold change (pictilisib) | log2 fold change [5] | log2 fold change (gandotinib) | log2 fold change (bafetinib) | log2 fold change [6]
FAM111A (UniProt Q96PZ2) | -0.083 | 0.022 | 0.053 | -0.119 | -0.074 | -0.11 | -0.091 | 0.223 | -0.01 | 0.03 | -0.02 | -0.163 |  |  |  |  |  |  |  | 
FOXJ2 (UniProt Q9P0K8) | -0.114 | 0.021 |  | 0.053 | -0.081 | 0.022 |  |  |  | 0.039 | 0.127 |  | 0.006 | -0.308 | 0.057 | 0.043 | -0.037 | 0.044 | -0.224 | 0.056
EPB41, A0A2R8Y783 |  |  | 0.05 | -0.13 | -0.523 | 0.118 | 0.029 | -0.063 |  | -0.089 | 0.061 |  | -0.248 |  |  | 0.04 | 0.121 | -0.066 | 0.04 | -0.006
EPS8L2 (UniProt Q9H6S3) | 0.078 | -0.016 |  | 0.031 | 0.096 | -0.037 | -0.036 | 0.044 | -0.012 | -0.086 | -0.258 | -0.046 | -0.009 | 0.01 | -0.149 | -0.03 | -0.068 | 0.061 | -0.101 | 0.207
GDE1 (UniProt Q9NZC3) | -0.047 | 0.014 |  | 0.024 | -0.045 | -0.02 | -0.038 | -0.016 | -0.005 | 0.049 | 0.157 | -0.017 | 0.307 |  |  | 0.114 | 0.842 (active) | -0.434 (active) | -0.041 | -0.409 (active)
GBA2 (UniProt Q9HCG7) | -0.032 | 0.073 |  | -0.098 | -0.052 | 0.079 | 0.013 | -0.062 | 0.014 | 0.06 | -0.138 | 0.055 | -0.046 | -0.004 | 0.2 | -0.012 | -0.094 | -0.009 | -0.199 | 0.054
DUSP22 isoform 2 (UniProt Q9NRW4) | -0.079 | -0.066 | -0.085 | 0.043 |  |  | -0.11 | 0.031 |  | 0.038 |  |  | 0.034 | 0.18 | -0.101 | -0.082 | -0.058 | 0.03 | 0.018 | 0.037
DYRK1A isoform 2 (UniProt Q13627) | 0.023 | 0.148 |  |  |  |  |  |  | -0.071 |  |  | 0.092 | 0.225 |  |  | -0.166 | -0.171 | 0.014 | 0.145 | 0.034
EPN2 (UniProt I3L356) |  |  |  |  |  |  | -0.02 | 0.014 |  |  |  |  | -0.108 | -0.253 | 0.321 | -0.054 | -0.361 | 0.081 | 0.031 | 0.146
GAA (UniProt P10253) | 0.098 | -0.047 | -0.513 (active) |  | 0.097 | -0.15 | 0.089 | 0.083 | -0.098 |  | -0.027 | -0.099 | -0.006 | -0.117 | -0.043 | 0.034 | -0.018 | 0.04 | 0.081 | -0.04
FNDC3A (UniProt Q9Y2H6) | -0.237 | 0.014 |  |  |  |  |  |  | 0.036 |  |  | 0.143 | -0.017 | -0.141 | -0.214 |  | -0.808 (active) | 0.42 |  | 0.126
EXO5 (UniProt Q9H790) | 0.018 | 0.068 |  |  |  |  |  |  | -0.113 |  |  | 0.061 |  |  |  | -0.43 (active) |  |  | -0.261 | 
FTSJ1 isoform 2 (UniProt Q9UET6) |  |  | 0.028 |  | -0.027 | 0.047 | -0.016 | 0.013 |  |  | -0.175 |  | 0.015 |  |  |  | -0.129 | 0.077 |  | 0.079
GC isoform 3 (UniProt P02774) | 0.087 |  | -0.003 | 0.244 | -0.018 | -0.049 |  |  | 0.029 | 0.133 | -0.004 | -0.081 | 0.105 |  |  |  | 0.173 | -0.025 |  | -0.075
DTL (UniProt Q9NZJ0) | -0.072 | -0.003 | 0.071 | -0.092 |  |  |  |  | -0.035 | 0.174 |  | 0.064 | -0.008 | -0.038 | 0.043 | -0.026 | 0.059 | -0.053 | -0.099 | 0.006
EIF2B4 (UniProt Q9UI10) | 0.006 | -0.004 | 0.03 | -0.058 | 0.114 | -0.1 | -0.008 | -0.003 | -0.057 | -0.032 | -0.314 (active) | -0.019 |  | -0.039 | 0.074 | 0.038 |  |  | -0.04 | 
EPB41 isoform 4 (UniProt P11171) | 0.012 | -0.089 |  |  |  |  | -0.153 | 0.014 | -0.038 |  |  | 0.046 | -0.014 | -0.09 | -0.096 |  | 0.012 | -0.004 |  | -0.024
EWSR1 (UniProt H7BY36) | 0.179 |  | 0.14 | 0.037 | 0.063 | -0.061 |  |  | -0.042 | -0.011 | 0.01 | -0.066 | 0.206 |  |  | 0.071 | 0.07 | -0.167 | 0.293 | 0.019
FAM204A (UniProt Q9H8W3) | -0.036 | 0.018 | 0.146 |  |  |  |  |  | -0.053 |  |  | 0.154 | -0.139 |  |  |  | 0.412 | 0.045 |  | -0.077
EID1 (UniProt Q9Y6B2) | -0.004 | 0.036 |  | 0.046 | -0.057 | 0.072 |  |  |  | 0.604 (active) | -0.043 |  | -0.061 | -0.067 | 0.022 |  | -0.02 | 0.108 |  | 0.069
EIF2AK3 (UniProt Q9NZJ5) | -0.369 | 0.28 |  | 0.104 |  |  | -0.197 | 0.3 |  | -0.122 |  |  | 0.281 | -0.128 | 0.001 |  | -0.051 | -0.212 |  | 1.48 (active)
FAT1 (UniProt Q14517) | 0.18 | 0 |  |  | 0.029 | 0.047 | 0.094 | -0.129 | -0.109 |  | -0.139 | 0.475 | -0.14 |  |  |  | 0.079 | 0.027 |  | 0.072
FAT2 (UniProt Q9NYQ8) | -0.083 | -0.123 | -0.034 |  | -0.092 | 0.104 | 0.043 | -0.027 | -0.512 |  | 0.055 | -0.094 | -0.214 | -0.023 | 0.013 | -0.015 | -0.366 | 0.182 | -0.244 | 0.407
